From PubChem BioAssay (Tox21)
Values joined by “and” are separate entries in the source; they are usually repeats but may differ in a detail not shown here. Equal entries are not always repeated. Records with an inconclusive call do not appear. A call without a number means that no potency is given here. Some structures have more than one record in an assay (separate samples or runs), and their calls can disagree. Active and inactive are the calls of the source. Unless noted, the call rests on the fitted dose curve; in most records, active means well fitted curve in the direction sought with a large enough effect in the repeat runs; inconclusive means weak or mixed curves; inactive means no such curve, though single readings can be large; an effect the other way counts as inactive or inconclusive.

Assays:
[1] = biological target: Thyrotropin receptor (Homo sapiens) (UniProt P16473); experiment: qHTS assay to identify small molecule antagonists of the thyroid stimulating hormone receptor (TSHR) signaling pathway (AID 1259385; calls by dose curve; further: nearly all actives have a fitted effect of over 20% in size)
Thyrotropin receptor (Homo sapiens), sequence (P16473 whole entry, looked up): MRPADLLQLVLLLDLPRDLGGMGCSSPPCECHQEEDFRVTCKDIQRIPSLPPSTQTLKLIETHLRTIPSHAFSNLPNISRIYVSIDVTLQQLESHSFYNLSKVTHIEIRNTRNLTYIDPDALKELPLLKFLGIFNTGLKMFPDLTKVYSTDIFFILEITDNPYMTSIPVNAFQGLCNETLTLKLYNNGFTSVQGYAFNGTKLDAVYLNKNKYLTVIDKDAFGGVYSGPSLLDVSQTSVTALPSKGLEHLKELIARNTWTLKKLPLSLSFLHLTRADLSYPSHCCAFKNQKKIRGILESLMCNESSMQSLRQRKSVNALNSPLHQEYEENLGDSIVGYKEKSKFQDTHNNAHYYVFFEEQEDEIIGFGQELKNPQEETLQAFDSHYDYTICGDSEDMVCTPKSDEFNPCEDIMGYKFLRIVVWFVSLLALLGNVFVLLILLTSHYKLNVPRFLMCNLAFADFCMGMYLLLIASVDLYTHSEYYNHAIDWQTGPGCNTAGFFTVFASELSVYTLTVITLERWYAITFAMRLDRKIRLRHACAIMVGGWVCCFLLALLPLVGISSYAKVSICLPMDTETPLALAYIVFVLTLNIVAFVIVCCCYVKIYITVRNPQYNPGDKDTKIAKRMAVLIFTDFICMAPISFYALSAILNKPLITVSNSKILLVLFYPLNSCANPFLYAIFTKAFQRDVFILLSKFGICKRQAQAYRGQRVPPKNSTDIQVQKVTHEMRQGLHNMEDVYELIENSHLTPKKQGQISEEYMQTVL
In short: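 Antagonist mode: compound-treated TSHR-expressing HEK293 cells were stimulated with 1.5 ng/mL TSH (final) in presence of Ro20-1724 for 30 min at RT. HTRF cAMP detection after 1 h; each compound tested at 15 concentrations, triplicate.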

[2] = qHTS assay to identify small molecule agonists of the estrogen receptor alpha (ER-alpha) signaling pathway in the presence of an antagonist - cell viability counter screen (AID 1259386);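 further: cells exposed to compounds for 22 h at 37 °C before the viability read; nearly all actives have a fitted effect of over 30% in size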; further: potency means the concentration at half of the fitted maximal effect
In short: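 Steps: 5-day stripped-FBS culture; seed and incubate 24hr; add ICI-182,780 (10.0nM final); pin 15-point compound titration; incubate 22hr at 37C; add CellTiter-Fluor at 21hr; read fluorescence.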

[3] = biological target: Progesterone receptor (Homo sapiens) (UniProt P06401); experiment: qHTS assay to identify small molecule agonists of the progesterone receptor (PR) signaling pathway (AID 1346784; calls by dose curve; further: nearly all actives have a fitted effect of over 30% in size)
Progesterone receptor (Homo sapiens), sequence (P06401 whole entry, looked up): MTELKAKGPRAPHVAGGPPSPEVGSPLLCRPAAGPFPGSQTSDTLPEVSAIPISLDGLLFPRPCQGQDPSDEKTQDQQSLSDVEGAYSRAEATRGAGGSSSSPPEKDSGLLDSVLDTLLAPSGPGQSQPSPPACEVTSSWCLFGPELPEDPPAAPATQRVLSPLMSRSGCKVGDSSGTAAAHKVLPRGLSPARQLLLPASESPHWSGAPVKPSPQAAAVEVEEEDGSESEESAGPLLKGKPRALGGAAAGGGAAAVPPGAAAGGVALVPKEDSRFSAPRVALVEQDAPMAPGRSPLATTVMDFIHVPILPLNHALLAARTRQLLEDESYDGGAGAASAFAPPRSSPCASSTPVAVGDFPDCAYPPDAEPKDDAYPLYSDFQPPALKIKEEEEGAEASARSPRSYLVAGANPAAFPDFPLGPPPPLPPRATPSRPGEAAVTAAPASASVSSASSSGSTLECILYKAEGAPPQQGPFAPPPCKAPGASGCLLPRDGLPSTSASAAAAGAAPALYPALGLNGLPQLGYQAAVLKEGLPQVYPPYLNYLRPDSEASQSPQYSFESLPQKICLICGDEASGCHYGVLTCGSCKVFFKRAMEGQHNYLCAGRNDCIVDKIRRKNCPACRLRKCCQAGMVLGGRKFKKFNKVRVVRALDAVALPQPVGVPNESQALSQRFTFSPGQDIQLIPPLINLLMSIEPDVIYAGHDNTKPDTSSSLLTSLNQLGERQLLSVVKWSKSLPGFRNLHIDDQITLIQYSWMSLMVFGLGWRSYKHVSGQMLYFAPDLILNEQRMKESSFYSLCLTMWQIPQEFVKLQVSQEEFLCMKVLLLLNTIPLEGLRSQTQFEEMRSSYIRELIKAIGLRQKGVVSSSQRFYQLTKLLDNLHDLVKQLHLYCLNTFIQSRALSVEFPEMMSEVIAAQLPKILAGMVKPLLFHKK
In short: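 HEK 293T PR-UAS-bla reporter cells, 2% charcoal-stripped FBS; 6 hr settle at 37C/5% CO2, compound (DMSO) 16 hr, LiveBLAzer B/G FRET substrate 2 hr RT, fluorescence intensity read.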

[4] = biological target: Progesterone receptor (Homo sapiens) (UniProt P06401); experiment: qHTS assay to identify small molecule antagonists of the progesterone receptor (PR) signaling pathway (AID 1346795; active means well fitted inhibition curve with a large enough effect in the signal ratio in the repeat runs, not every such curve was filed as active; the % refers to the signal ratio)
In short: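 Beta-lactamase reporter, HEK293T PR-UAS-bla line; 2% charcoal-stripped FBS; 6 hr pre-incubation, 37C/5% CO2. Compound + R5020 1 nM final, 16 hr. LiveBLAzer B/G FRET substrate, 2 hr RT; fluorescence intensity read.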

[5] = qHTS assay to identify small molecule antagonists of the progesterone receptor (PR) signaling pathway - cell viability counter screen (AID 1346798); further: series mostly up to about 92 µM; nearly all actives have a fitted effect of over 50% in size
In short: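 Luminescence readout (CellTiter-Glo, 30 min, RT) of viability in PR-UAS-bla HEK293T cells exposed to compound and R5020 agonist for 16 hr at 37C, 5% CO2; run in the same wells as the beta-lactamase reporter read.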

[6] = qHTS assay to identify small molecule agonists of the progesterone receptor (PR) signaling pathway - cell viability counter screen (AID 1346799; calls by dose curve; further: nearly all actives have a fitted effect of over 45% in size)
In short: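 HEK293T PR-UAS-bla, 3,000 cells/well, 2% charcoal-stripped FBS; 6 h settle, compound 16 h at 37C/5% CO2; LiveBLAzer 2 h RT, then CellTiter-Glo 30 min RT, luminescence read.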

[7] = qHTS assay to identify small molecule antagonists of the TGF-beta/Smad signaling pathway - cell viability counter screen (AID 1346824); further: nearly all actives have a fitted effect of over 50% in size
In short: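 Cytotoxicity counter-screen run in the same wells as the beta-lactamase Smad reporter read: CellTiter-Glo luminescence after 30 min at room temperature. HEK 293T SBE-bla cells had 5 hr compound exposure at 37 C with TGF-beta1 (0.25 ng/mL stock).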

[8] = qHTS assay to identify small molecule agonists of the TGF-beta/Smad signaling pathway - cell viability counter screen (AID 1346829); further: top concentration of the series differs between compounds; nearly all actives have a fitted effect of over 45% in size
In short: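 Same-well cytotoxicity: CellTiter-Glo added after the 2 hr room-temperature beta-lactamase substrate step, luminescence measured 30 min later; cells had 5 hr of compound at 37 C.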

[9] = qHTS assay to identify small molecule agonists of the TGF-beta/Smad signaling pathway (AID 1346859; active means well fitted activation curve with a large enough effect in the signal ratio in the repeat runs, not every such curve was filed as active; the % refers to the signal ratio; further: series mostly up to about 77 µM)
In short: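 Read-out: fluorescence at 460 and 530 nm (405 nm excitation) after a 2 hr room-temperature incubation with beta-lactamase FRET substrate. SBE-bla HEK 293T cells had been treated with test compounds for 5 hr at 37 C.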

[10] = biological target: Thyrotropin-releasing hormone receptor (Homo sapiens) (UniProt P34981); experiment: qHTS assay to identify small molecule antagonists of the thyrotropin-releasing hormone receptor (TRHR) signaling pathway (AID 1346877; active means well fitted inhibition curve with a large enough effect in the repeat runs, not every such curve was filed as active; further: series mostly up to about 51 µM)
Thyrotropin-releasing hormone receptor (Homo sapiens), sequence (P34981 whole entry, looked up): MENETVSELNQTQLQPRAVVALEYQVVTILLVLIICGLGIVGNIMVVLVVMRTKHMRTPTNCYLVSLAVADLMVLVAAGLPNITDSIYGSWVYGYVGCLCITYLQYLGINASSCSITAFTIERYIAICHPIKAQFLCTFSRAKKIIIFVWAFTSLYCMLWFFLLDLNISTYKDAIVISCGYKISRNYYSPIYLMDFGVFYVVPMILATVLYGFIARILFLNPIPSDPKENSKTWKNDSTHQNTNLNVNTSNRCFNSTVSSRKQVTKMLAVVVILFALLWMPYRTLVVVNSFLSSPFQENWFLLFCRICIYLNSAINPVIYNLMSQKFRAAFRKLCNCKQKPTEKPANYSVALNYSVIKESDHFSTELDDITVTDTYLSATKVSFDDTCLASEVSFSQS
In short: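 Human TRHR in HEK293 cells; inhibition of the intracellular calcium rise triggered by 1 nM TRH was followed by fluorescence over 3 min. Compounds were run at 15 concentrations, three replicates each.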

[11] = Human pregnane X receptor (PXR) small molecule agonists, qHTS cell viability counter screen (AID 1346977); further: nearly all actives have a fitted effect of over 50% in size; further: potency means the concentration at half of the fitted maximal effect
In short: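 Fluorescence read-out (CellTiter-Fluor) of viability in PXR-Luc HepG2 cells, multiplexed with the luciferase agonist read. Compounds in DMSO added after 5hr plating; 24hr total exposure at 37C, 5% CO2.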

[12] = Caspase-3/7 induction in HepG2 cells by small molecules, qHTS assay (AID 1346978); further: nearly all actives have a fitted effect of over 15% in size
In short: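 Caspase-3/7 induction was measured by Caspase-Glo 3/7 luminescence (30 min, room temperature) after a 17 hr compound exposure of wild-type HepG2 cells seeded at 2,000 per well and pre-incubated 5 hr.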

[13] = Caspase-3/7 induction in CHO-K1 cells by small molecules, qHTS cell viability counter screen (AID 1346979); further: nearly all actives have a fitted effect of over 35% in size
In short: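 CHO-K1 wt, 1,500 cells/well; 5hr pre-incubation 37C/5% CO2; compound pin transfer (DMSO); 16hr exposure; CellTiter-Fluor added, 1hr, fluorescence read.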

[14] = Caspase-3/7 induction in CHO-K1 cells by small molecules, qHTS assay (AID 1346980); further: nearly all actives have a fitted effect of over 15% in size
In short: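 Luminescent Caspase-Glo 3/7 read (30min, room temperature) quantified apoptosis induction. Cells were wild-type CHO-K1, treated with compound for 17hr at 37 C and 5% CO2.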

[15] = Caspase-3/7 induction in HepG2 cells by small molecules, qHTS cell viability counter screen (AID 1346981); further: series mostly up to about 92 µM; nearly all actives have a fitted effect of over 30% in size
In short: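 The parent HepG2 line is plated at 2,000 cells per well and rested 5 hr before compound pinning from DMSO stocks. Following a 16-hr treatment at 37 C, a fluorogenic live-cell substrate (CellTiter-Fluor) reports viability after 1 hr.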

[16] = biological target: Nuclear receptor subfamily 1 group I member 2 (Rattus norvegicus) (UniProt Q9R1A7); experiment: Rat pregnane X receptor (rPXR) activation by small molecules, qHTS assay (AID 1346983); settings: rPXR luciferase reporter cells, One-Glo luminescence, 24 h; max activation: stronger effect = higher value; further: nearly all actives have a fitted effect of over 20% in size
Nuclear receptor subfamily 1 group I member 2 (Rattus norvegicus), sequence (Q9R1A7 whole entry, looked up): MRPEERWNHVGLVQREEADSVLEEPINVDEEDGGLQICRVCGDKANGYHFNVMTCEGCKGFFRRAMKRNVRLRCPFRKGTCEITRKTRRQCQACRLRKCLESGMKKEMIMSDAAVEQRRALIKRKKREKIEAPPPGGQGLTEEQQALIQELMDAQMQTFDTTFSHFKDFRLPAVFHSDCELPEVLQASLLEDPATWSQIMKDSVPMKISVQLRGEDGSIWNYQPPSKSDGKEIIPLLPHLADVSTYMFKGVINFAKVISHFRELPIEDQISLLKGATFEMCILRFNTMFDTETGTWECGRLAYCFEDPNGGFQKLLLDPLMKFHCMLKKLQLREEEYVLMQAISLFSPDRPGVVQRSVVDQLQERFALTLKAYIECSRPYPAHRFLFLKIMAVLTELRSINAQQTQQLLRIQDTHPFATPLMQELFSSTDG
In short: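 Luminescent readout (One-Glo luciferase, 30 min room temperature) followed 24 hr compound treatment at 37 C of rPXR cells plated 2,000 per well and preincubated 5hr; qHTS format with compounds delivered in DMSO.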

[17] = biological target: Nuclear receptor subfamily 1 group I member 2 (Homo sapiens) (UniProt O75469); experiment: Human pregnane X receptor (PXR) small molecule agonists, qHTS assay (AID 1346982); further: nearly all actives have a fitted effect of over 35% in size; further: potency means the concentration at half of the fitted maximal effect
Nuclear receptor subfamily 1 group I member 2 (Homo sapiens), sequence (O75469 whole entry, looked up): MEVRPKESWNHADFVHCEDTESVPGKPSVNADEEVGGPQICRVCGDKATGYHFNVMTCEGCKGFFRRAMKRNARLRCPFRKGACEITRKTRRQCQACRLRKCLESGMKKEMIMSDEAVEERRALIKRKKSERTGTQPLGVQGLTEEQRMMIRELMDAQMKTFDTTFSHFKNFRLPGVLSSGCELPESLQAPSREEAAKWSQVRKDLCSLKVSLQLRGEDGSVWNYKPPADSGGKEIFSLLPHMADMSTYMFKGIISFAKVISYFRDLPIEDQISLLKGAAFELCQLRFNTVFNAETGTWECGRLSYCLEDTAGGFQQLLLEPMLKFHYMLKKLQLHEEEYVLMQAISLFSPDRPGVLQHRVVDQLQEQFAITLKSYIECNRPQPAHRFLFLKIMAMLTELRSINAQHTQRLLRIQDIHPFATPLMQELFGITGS
In short: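 After plating in 5% charcoal-stripped FBS and a 5 hr rest, PXR-Luc HepG2 cells received compounds in DMSO. Following 24 hr at 37 C, ONE-Glo was added and light output read.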

[18] = biological target: Nuclear receptor subfamily 1 group I member 2 (Homo sapiens) (UniProt O75469); experiment: CYP3A4 induction through human pregnane X receptor (PXR) by small molecules, qHTS assay (AID 1346984); further: nearly all actives have a fitted effect of over 40% in size
In short: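 Human PXR activation is tracked via CYP3A4 promoter-luciferase in DPX-2 (HepG2) cells. Compounds treat cells for 24hr at 37C, and luminescence is read after One-Glo.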

[19] = biological target: Nuclear receptor subfamily 1 group I member 2 (Homo sapiens) (UniProt O75469); experiment: Human pregnane X receptor (PXR) activation by small molecules, qHTS assay (AID 1346985); further: nearly all actives have a fitted effect of over 40% in size
In short: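 DPX-2 cells (HepG2 co-transfected with a PXR response element and a CYP3A4-promoter luciferase construct) were seeded at 2,000 per well, rested 5 hr at 37C, then exposed to DMSO-dissolved compounds for 24 hr. Activation was read as luciferase luminescence.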

[20] = biological target: Thyrotropin-releasing hormone receptor (Homo sapiens) (UniProt P34981); experiment: qHTS assay to identify small molecule agonists of the thyrotropin-releasing hormone receptor (TRHR) signaling pathway (AID 1346891; calls by dose curve;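 further: HEK293 cells expressing TRHR with calcium dye readout; series mostly up to about 58 µM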)
In short: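 HEK293/TRHR cells, 1500 per well, 18 h 37 °C; Ca dye 2 h 37 °C; pin-tool compound addition (agonist mode); kinetic fluorescence 3 min, 1 s reads; 15 concentrations, triplicate.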

Row | Compound | Potency [1] | Potency [2] | Potency [3] | Potency [4] | Potency [5] | Potency [6] | Potency [7] | Potency [8] | outcome [9] | Potency [10] | Potency [11] | Potency [12] | Potency [13] | Potency [14] | Potency [15] | max activation [16] | Potency [17] | Potency [18] | outcome [19] | Potency [20]
1 | C/C=C/C=C/C(=O)O | inactive | inactive | inactive | inactive | inactive | inactive | inactive | inactive | inactive | inactive | inactive | inactive | inactive | inactive | inactive | 0.352% (inactive) | – | – | – | –
2 | CCOC(N)=O | inactive | inactive | inactive | inactive | inactive | inactive | inactive | inactive | inactive | inactive | inactive | inactive | inactive | inactive | inactive | -2.09% (inactive) | inactive | inactive | inactive | –
3 | CS(=O)(=O)OCCCCOS(C)(=O)=O | inactive | inactive | inactive | inactive | inactive | inactive | inactive | inactive | inactive | inactive | inactive | inactive | inactive | inactive | inactive | -4.1% (inactive) | inactive | inactive | inactive | –
4 | CN(N=O)C(=O)N[C@@H]1[C@@H](O)[C@H](O)[C@@H](CO)O[C@@H]1O | inactive | inactive | inactive | inactive | inactive | inactive | inactive | inactive | inactive | inactive | inactive | inactive | inactive | inactive | inactive | -0.687% (inactive) | inactive | inactive | inactive | inactive
5 | Cc1cc(C)nc(NS(=O)(=O)c2ccc(N)cc2)n1 | inactive | inactive | inactive | inactive | inactive | inactive | inactive | inactive | inactive | inactive | inactive | inactive | inactive | inactive | inactive | – | inactive | – | – | –
6 | CN(C)C(=O)Nc1ccc(Cl)c(Cl)c1 | inactive | inactive | inactive | inactive | inactive | inactive | inactive | inactive | inactive | inactive | inactive | inactive | inactive | inactive | inactive | -0.866% (inactive) | 60.9 µM (active) and 48.6 µM (active) and inactive | inactive | inactive | –
7 | CCCCCCCC(=O)OCC(COC(=O)CCCCCCC)OC(=O)CCCCCCC | inactive | inactive | inactive | inactive | inactive | inactive | inactive | inactive | inactive | inactive | inactive | inactive | inactive | inactive | inactive | -1.45% (inactive) | inactive | inactive | inactive | inactive
8 | CC12CCC(CC1)C(C)(C)O2 | inactive | inactive | inactive | inactive | inactive | inactive | inactive | inactive | inactive | inactive | inactive | inactive | inactive | inactive | inactive | -0.857% (inactive) | inactive | inactive | inactive | –
9 | F[B-](F)(F)F | inactive | inactive | inactive | inactive | inactive | inactive | inactive | inactive | inactive | inactive | inactive | inactive | inactive | inactive | inactive | – | inactive | – | – | –
10 | OC[C@H]1O[C@H](O[C@]2(CCl)O[C@H](CCl)[C@@H](O)[C@@H]2O)[C@H](O)[C@@H](O)[C@H]1Cl | inactive | inactive | inactive | inactive | inactive | inactive | inactive | inactive | inactive | inactive | inactive | inactive | inactive | inactive | inactive | – | inactive | – | – | –
11 | CC(C)NCC(O)c1ccc(O)c(O)c1 (configuration not stated) | inactive | 54.5 µM (active) | inactive | inactive | inactive | inactive | inactive | inactive | inactive | inactive | inactive | inactive | inactive | inactive | inactive | – | – | – | – | –
12 | C=CCc1ccc(O)c(OC)c1 | inactive | inactive | inactive | inactive | inactive | inactive | inactive | inactive | inactive | inactive | inactive | inactive | inactive | inactive | inactive | -1.79% (inactive) | inactive | inactive | inactive | –
13 | Nc1c2c(nc3ccccc13)CCCC2 | inactive | inactive | inactive | inactive | inactive | inactive | inactive | inactive | inactive | inactive | 54.5 µM (active) | inactive | inactive | inactive | inactive | – | 48.6 µM (active) and 38.6 µM (active) and inactive | – | – | –
14 | CNNCc1ccc(C(=O)NC(C)C)cc1 | inactive | inactive | inactive | inactive | inactive | inactive | inactive | inactive | inactive | inactive | inactive | inactive | inactive | inactive | inactive | -1.77% (inactive) | – | – | – | inactive
